{"source": "PubChem BioAssay (Tox21)", "note": "Results filed as inconclusive are left out. Values without a mark were called inactive. The source made the active and inactive calls. Calls come from the whole dose curve; as a rule, active = well fitted cell-killing curve with a large enough effect in the repeat runs; inconclusive = weak or mixed curves, or effect the other way; inactive = flat fitted curve, though single readings scatter. % is set by controls: 0 for no effect and ±100 for the full control effect."}
{"assay": "qHTS assay to identify small molecule agonists of the androgen receptor (AR) signaling pathway in the presence of an antagonist - cell viability counter screen (AID 1259379); note: nearly all actives have a fitted effect of over 25% in size", "settings": "MDA-kb2 viability, CellTiter-Fluor, 16 h; series mostly up to 92.4 µM", "from_the_text": "National Center for Advancing Translational Sciences [NCATS]\nNIH Chemical Genomics Center [NCGC]\nU.S. Environmental Protection Agency [EPA]\nNational Institutes of Environmental Health Sciences [NIEHS]\nNational Toxicology Program [NTP]\nU.S. Food and Drug Administration [FDA]\nAndrogen receptor (AR) is an important member of nuclear receptor family. Its signaling plays a critical role in AR-dependent prostate cancer and other androgen related diseases. Considerable attention has been given in the past decades to develop methods to study and screen for the environmental chemicals that have the potential to interfere with metabolic homeostasis, reproduction, developmental and behavioral functions. Therefore AR binding assay for screening against androgen agonists and antagonists can be used to identify potential endocrine disruptors.\nMDA-kb2 cells (from ATCC, deposited by Wilson et al.) are human breast carcinoma cells that were stably transfected with a luciferase reporter gene under control of the MMTV promoter that contains response elements for both androgen receptor (AR) and glucocorticoid receptor (GR). This particular screening for measuring luciferase reporter gene activity using MDA-kb2 cells against Tox21 10K library compounds is a confirmation study on agonist mode screening in the presence of AR-antagonist compound (Nilutamide) at 3.0uM final concentration. The cytotoxicity of the compounds was tested in parallel by measuring the cell viability using CellTiter-Fluor assay system (Promega, Madison, WI) in the same wells.\nTox21 Assay Protocol Summary:\nMDA-kb2 cells (cells cultured without CO2) were dispensed at 3,000 cells/well in 4uL of culture medium into white wall/solid-bottom 1536-well plates (Corning Life Sciences, Corning, NY) using a Multidrop Combi (Thermo Fisher Scientific Inc., Waltham, MA) dispenser. The assay plates were incubated at 37C and 0% CO2 for 5hr. One uL of 3.0uM (final concentration) Nilutamide or assay buffer was added using two separate tips of Flying Reagent Dispenser (FRD, Aurora Discovery, San Diego, CA). Then 23nL of compounds dissolved in DMSO at 15 concentrations and positive controls were transferred to the assay plates using a Pintool station (Wako, San Diego, CA). The assay plates were incubated at 37C and 0% CO2 for 16 hr. After 15hr incubation at 37C, 1uL/well CellTiter-Fluor reagent (Promega Corporation) was added to each well of the assay plates using FRD. After 1hr incubation at 37C and 0% CO2, the fluorescence signal was measured using a ViewLux plate reader (PerkinElmer, Shelton, CT)."}
{"compound": "O=C(O)CNC(=O)CNC(=O)CNC(=O)CSC(=O)c1ccccc1", "outcome": "inactive"}
{"compound": "Cc1ccccc1C(N)=O", "outcome": "inactive"}
{"compound": "O=C=NCC1CCCC(CN=C=O)C1", "note": "(stereo not given)", "outcome": "inactive"}
{"compound": "CC(=O)CC(=O)Nc1ccc(C)cc1C", "outcome": "inactive"}
{"compound": "CN(C)C(C)(C)CO", "outcome": "inactive"}
{"compound": "CC1=NN(c2ccc(S(=O)(=O)O)cc2)C(=O)C1", "outcome": "inactive"}
{"compound": "CCc1occc(=O)c1O", "outcome": "inactive"}
{"compound": "Cc1cc(-c2ccccc2)nnc1NCCN1CCOCC1", "outcome": "inactive"}
{"compound": "COc1ccc2c(c1)c1c3n2CCN(C)C3=NCC1", "outcome": "inactive"}
{"compound": "O=C1NC(c2ccccc2)(c2ccccc2)C(=O)N1COP(=O)(O)O", "outcome": "inactive"}
{"compound": "COc1cc(OC)nc(O[C@H](C(=O)O)C(OC)(c2ccccc2)c2ccccc2)n1", "outcome": "inactive"}
{"compound": "O=[N+]([O-])c1c(Cl)cc(Cl)cc1Cl", "outcome": "inactive"}
{"compound": "CC(=O)CCC1=C(C)CCCC1(C)C", "outcome": "inactive"}
{"compound": "CC(C)=CCC/C(C)=C/COC=O", "outcome": "inactive"}
{"compound": "Cc1c(N)cccc1Cl", "outcome": "inactive"}
{"compound": "COC(=O)/C=C\\C(=O)O", "outcome": "inactive"}
{"compound": "C[C@]12CCC(=O)C=C1CC[C@H]1[C@@H]3CC[C@](O)(C(=O)CO)[C@@]3(C)C[C@H](O)[C@@]12F", "outcome": "inactive"}
{"compound": "CCCc1ccc(O)cc1", "outcome": "inactive"}
{"compound": "COP(=O)(O)OP(=O)(O)OC", "outcome": "inactive"}
{"compound": "COC(=O)CCCCC(CCSS/C(CCO)=C(\\C)N(C=O)Cc1cnc(C)nc1N)SC(C)=O", "note": "(stereo not given)", "outcome": "inactive"}
{"compound": "CC(S)C(C)S", "note": "(stereo not given)", "outcome": "inactive"}
{"compound": "Cn1c(=O)c2c(ncn2CCO)n(C)c1=O", "outcome": "inactive"}
{"compound": "Cn1nnc2c(C(N)=O)ncn2c1=O", "outcome": "inactive"}
{"compound": "O=C(CCCl)NCCc1ccccc1", "outcome": "inactive"}
{"compound": "COc1cc(/C=C/C(N)=O)cc(OC)c1OC", "outcome": "inactive"}
{"compound": "C=C(C)c1cccc(C(C)(C)N=C=O)c1", "outcome": "inactive"}
{"compound": "C=CC/C=C/C", "outcome": "inactive"}
{"compound": "[O]=[Mo](=[O])=[O]", "activity change, negative = cytotoxicity": "2.34% [at 19 µM]"}
{"compound": "CC(=O)OCC(=O)Nc1cc(C#N)cc(NC(=O)COC(C)=O)c1Cl", "outcome": "inactive"}
{"compound": "C[C@H]1[C@@H](c2ccccc2)NC(=O)N1C", "outcome": "inactive"}
{"compound": "CNCCS(=O)(=O)O", "outcome": "inactive"}
{"compound": "CCCC(=O)Nc1ccc(OCC(O)CNC(C)C)c(C(C)=O)c1", "note": "(stereo not given)", "outcome": "inactive"}
{"compound": "CC12CCC(C1)C(C)(C)C2O", "note": "(stereo not given)", "outcome": "inactive"}
{"compound": "Cc1c(NC(=O)c2cccnc2)c(=O)n(-c2ccccc2)n1C", "outcome": "inactive"}
{"compound": "N#CCC(=O)NN", "outcome": "inactive"}
{"compound": "COC(C)(OC)OC", "outcome": "inactive"}
{"compound": "CCO", "outcome": "inactive"}
{"compound": "C#CCN[C@@H]1CCc2ccccc21", "outcome": "inactive"}
{"compound": "OCC1CCC(CO)CC1", "note": "(stereo not given)", "outcome": "inactive"}
{"compound": "CC(O)CC(C)O", "note": "(stereo not given)", "outcome": "inactive"}
